Assay [1] can be described thus: inhibitors of TNFa-induced NFkB p65 translocation, primary screen, imaging, HUVEC, MLSMR starter and 10KST1 sets (AID 438;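 active = inhibition above 20% together with a positive visual image hit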;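 note: compound added about 3h40 before a 20 min TNFalpha stimulation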;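 for inhibition: signal is the nuclear over cytoplasmic p65 intensity ratio per well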). The settings on record: HUVEC TNFa-induced p65 nuclear translocation; cell count: measured here: nuclei count (cytotoxicity indicator), at 2.08 µM; inhibition: at 2 µM, stronger effect = higher value, 0% TNFa-plus-vehicle, 100% no-TNFa wells.
Assay [2] in a line: inhibitors of mutant huntingtin aggregation, primary screen, imaging, exon1htt(103Q)mCFP cells, high-content imaging (AID 483).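 For nuclei count: percent of the per-plate median nuclei count of sample wells.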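 Note: compound exposure lasted 3 days before fixation.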 To be noted: exon1htt(103Q)mCFP cell line, aggregate imaging, at 2 µM; inhibition of aggregation: stronger effect = higher value; nuclei count: measured here: cell count, toxicity.
Assay [3] is described as follows: inhibitors of E-selectin induction by TNFa, primary screen, imaging, HUVEC, immunofluorescence, MLSMR starter and 10KST1 sets (AID 487;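 active = visually confirmed hit in the image check and inhibition above 20%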;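 for inhibition: signal is fraction of cell area covered by stained E-selectin grains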;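 for nuclei count: 100% = median nuclei count of all wells on the same plate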). The settings on record: HUVEC TNFalpha-induced E-selectin immunofluorescence imaging, at 2 µM; inhibition: stronger effect = higher value; nuclei count: measured here: cell number, toxicity.
Assay [4] deals with Voltage-gated potassium channel subunit beta-2 (Rattus norvegicus) (UniProt P62483). Description: KvBeta enzyme negative modulators, primary screen, biochemical, NADPH fluorescence (AID 622;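 active = fluorescence slope higher than the sample average by over 3 SD, cut at about -0.22 in these data, passing the limit was not always enough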;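 note: slope of raw intensity against log time taken from 70 to 1610 s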). To be noted: recombinant KvBeta, 4-cyanobenzaldehyde reduction, at 10 µM, stronger effect = higher value.
Sequence of Voltage-gated potassium channel subunit beta-2 (Rattus norvegicus) (P62483 whole entry, looked up): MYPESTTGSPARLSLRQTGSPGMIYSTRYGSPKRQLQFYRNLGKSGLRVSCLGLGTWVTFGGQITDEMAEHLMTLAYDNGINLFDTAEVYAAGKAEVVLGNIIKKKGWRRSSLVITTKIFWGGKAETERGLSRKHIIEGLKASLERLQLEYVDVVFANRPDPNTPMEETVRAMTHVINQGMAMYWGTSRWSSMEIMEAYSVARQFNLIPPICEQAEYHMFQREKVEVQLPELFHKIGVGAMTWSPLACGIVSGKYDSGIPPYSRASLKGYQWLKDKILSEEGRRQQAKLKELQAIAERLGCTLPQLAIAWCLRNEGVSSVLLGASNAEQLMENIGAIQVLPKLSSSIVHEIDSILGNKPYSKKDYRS
Assay [5] shares this target. Description: KvBeta positive modulators, primary screen, biochemical, NADPH fluorescence (AID 623;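 active = NADPH fluorescence slope more negative than the mean of all samples by about 3 SD, 99.7% confidence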;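 note: fluorescence intensity change per second fitted from 20 to 320 s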). To be noted: Recombinant KvBeta, NADPH fluorescence decrease slope, 10 min; at 10 µM; stronger effect = lower value.
The target in assay [6] is Alpha-2C adrenergic receptor (Homo sapiens) (UniProt P18825). Description: modulators of alpha2C/GIRK thallium flux, primary screen, cell-based, HEK293 alpha2C/GIRK1/2 (AID 624;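 active = fluorescence slope after compound addition differing from the mean of all screened samples at 99.7% confidence, in either direction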;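 note: slope of fluorescence ratio to pre-addition baseline per second over 15 to 24 s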). To be noted: thallium flux BTC fluorescence, at 10 µM, actives lie on both sides.
Sequence of Alpha-2C adrenergic receptor (Homo sapiens) (P18825 whole entry, looked up): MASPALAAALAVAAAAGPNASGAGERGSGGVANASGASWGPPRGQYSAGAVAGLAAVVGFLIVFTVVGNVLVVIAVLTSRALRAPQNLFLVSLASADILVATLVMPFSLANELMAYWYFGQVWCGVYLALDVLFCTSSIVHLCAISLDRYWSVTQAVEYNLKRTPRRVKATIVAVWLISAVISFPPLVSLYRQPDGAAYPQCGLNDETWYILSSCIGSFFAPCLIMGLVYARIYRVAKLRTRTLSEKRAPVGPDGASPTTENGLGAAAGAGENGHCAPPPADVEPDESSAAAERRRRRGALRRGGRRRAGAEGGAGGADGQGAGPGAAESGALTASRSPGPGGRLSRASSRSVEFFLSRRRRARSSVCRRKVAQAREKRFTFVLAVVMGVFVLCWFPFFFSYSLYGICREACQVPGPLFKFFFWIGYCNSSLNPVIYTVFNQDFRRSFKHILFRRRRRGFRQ
The nature of assay [7]: inhibitors of Sendai virus-induced IRF3 signaling, primary screen, TLR/RLR signaling modifier project, cell-based, Sendai virus stimulus, luciferase, 10K MLSCN set (AID 602276;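 active = inhibition at or above 50% at 10 µM; inactive = inhibition below 50%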;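 note: firefly luciferase from ISG56 promoter only with Renilla not read in this screen; 0% = Sendai virus plus DMSO and 100% = medium plus DMSO without virus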). To be noted: HEK293 RL24 IRF3 luciferase reporter, at 10 µM, stronger effect = higher value.
The nature of assay [8]: inhibitors of poly I:C-induced TLR3 signaling, primary screen, cell-based, poly I:C stimulus, luciferase, 10K MLSCN set (AID 602277;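 active = inhibition of the reporter signal at or above 50%; inactive = inhibition below 50%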). To be noted: HEK293-TLR3 RL24 IRF3 luciferase reporter, at 10 µM, stronger effect = higher value.

Calls of active or inactive are those of the source.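 Rule for the calls, unless noted: active = visual image review flags a hit and inhibition of aggregation exceeds 20%; inconclusive = visual hit but inhibition at or below 20%; inactive = no hit on visual image review.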

Regarding `CC1=C(C(=O)N2CCOCC2)C(c2ccsc2)C2=C(CCCC2=O)N1` (centres undefined), in assay [1], the cell count was 326. The inhibition in assay [1] is -25.2% (inactive); in assay [3] it was -11.7% (inactive); in assay [7], 19.4% (inactive); in assay [8], 20.8% (inactive). Moreover, the inhibition of aggregation in assay [2] was 2.7% (inactive). Also, the nuclei count in assay [2] worked out at 99.6%; in assay [3] it was 110%. Also, the fluorescence slope in assay [4] is -0.408 (inactive). Moreover, the NADPH fluorescence slope in assay [5] was -4.5e-05 (inactive). Moreover, the slope in assay [6] is 0.00554 (inactive).

`COCC(C)NC(=O)CCS(=O)(=O)c1nc(-c2ccc(OC)cc2)cc(C(F)(F)F)n1` (centres undefined): in assay [1], the cell count is 638. In addition, the inhibition in assay [1] was 7.9% (inactive); in assay [3] it was -37.9% (inactive); in assay [7], 17.7% (inactive); in assay [8], 1.39% (inactive). Besides, in assay [2], the inhibition of aggregation is 2.6% (inactive). The nuclei count in assay [2] turned out to be 96.3%; in assay [3] it was 192%. In addition, the fluorescence slope in assay [4] is -0.323 (inactive). Also, the NADPH fluorescence slope in assay [5] was -2.1e-05 (inactive). In assay [6], the slope is 0.00386 (inactive).

Consider `CC(C)(C)c1ccc(-c2nnc(SCCC#N)n2C2CCCC2)cc1`, for which the cell count in assay [1] was 410. Also, the inhibition in assay [1] is 5.5% (inactive); in assay [3], -2.3% (inactive); in assay [7], -5.13% (inactive); in assay [8] it was 10.8% (inactive). Further, in assay [2], the inhibition of aggregation is 10.8% (inactive). The nuclei count in assay [2] came out at 115%; in assay [3], 97.3%. In addition, the fluorescence slope in assay [4] was -0.483 (inactive). Also, the NADPH fluorescence slope in assay [5] was -3e-05 (inactive). In assay [6], the slope was 0.00637 (inactive).

With `O=C(C1CCN(c2nnc(-n3cccc3)s2)CC1)N1CCN(Cc2ccc3c(c2)OCO3)CC1`, the cell count in assay [1] is 707. In addition, the inhibition in assay [1] was -9.2% (inactive); in assay [3], -56.3% (inactive); in assay [7], -2.25% (inactive); in assay [8], -31.5% (inactive). Besides, the inhibition of aggregation in assay [2] is -39.4% (inactive). Also, the nuclei count in assay [2] came out at 115%; in assay [3], 113%. In addition, in assay [4], the fluorescence slope is -0.593 (inactive). For the same molecule, the NADPH fluorescence slope in assay [5] is -2e-05 (inactive). Also, the slope in assay [6] was 0.00596 (inactive).

For `Cn1c(=N)c(S(=O)(=O)c2ccccc2)cc2c(=O)n3ccccc3nc21`, in assay [1], the cell count stood at 442. The inhibition in assay [1] is -5.1% (inactive); in assay [3] it was -85.8% (inactive); in assay [7], -14.3% (inactive); in assay [8], -10.5% (inactive). Further, the inhibition of aggregation in assay [2] is -1.9% (inactive). Further, the values for the nuclei count in assay [2] and in assay [3] were 114% and 235%, respectively. Also, the fluorescence slope in assay [4] is -0.517 (inactive). Also, the NADPH fluorescence slope in assay [5] was -9.2e-06 (inactive). Further, in assay [6], the slope was 0.00488 (inactive).

`CCc1ccc(C2CC(c3cccc(OC)c3)n3nc(N)nc3N2)cc1` (centres undefined): the cell count in assay [1] amounted to 528. In addition, the inhibition in assay [1] was 7.5% (inactive); in assay [3], -40.1% (inactive); in assay [7] it was 11.5% (inactive); in assay [8] it was 25.7% (inactive). The inhibition of aggregation in assay [2] is 3.7% (inactive). In addition, the nuclei count in assay [2] was 111%; in assay [3], 104%. In assay [4], the fluorescence slope is -0.599 (inactive). Moreover, the NADPH fluorescence slope in assay [5] was -4e-05 (inactive). Besides, the slope in assay [6] is 0.00641 (inactive).

On to `CN1C(=O)C(O)(CC(=O)c2ccc3c(c2)OCO3)c2ccccc21` (centres undefined), for which the cell count in assay [1] was 340. Also, the inhibition in assay [1] was 6% (inactive); in assay [3], -11.1% (inactive); in assay [7] it was 4.81% (inactive); in assay [8] it was 32.2% (inactive). Further, the inhibition of aggregation in assay [2] was -7.9% (inactive). In addition, the nuclei count in assay [2] came to 105%; in assay [3] it was 108%. The fluorescence slope in assay [4] is -0.457 (inactive). The NADPH fluorescence slope in assay [5] was 6.3e-06 (inactive). In addition, the slope in assay [6] is 0.00347 (inactive).

Regarding `Cc1cc(N)n2nc(-c3ccccc3)cc2n1`, the cell count in assay [1] stood at 492. The inhibition in assay [1] was 1.2% (inactive); in assay [3], -15.5% (inactive); in assay [7], -31.2% (inactive); in assay [8] it was -74.6% (inactive). In assay [2], the inhibition of aggregation was 0% (inactive). For the same molecule, the nuclei count in assay [2] worked out at 98.3%; in assay [3] it was 110%. For the same molecule, the fluorescence slope in assay [4] is -0.421 (inactive). For the same molecule, in assay [5], the NADPH fluorescence slope is -8.6e-05 (inactive). For the same molecule, the slope in assay [6] was 0.00566 (inactive).

Consider `CC(C)CCSc1nc2c(c(=O)[nH]c(=O)n2C)n1CCCc1ccccc1`, for which, in assay [1], the cell count was 618. Besides, the inhibition in assay [1] was -5.9% (inactive); in assay [3], -34.8% (inactive); in assay [7], 10.3% (inactive); in assay [8], 29.8% (inactive). Moreover, the inhibition of aggregation in assay [2] was 26.4% (inactive). The nuclei count in assay [2] came to 103%; in assay [3], 120%. Moreover, the fluorescence slope in assay [4] is -0.414 (inactive). In assay [5], the NADPH fluorescence slope was -4.8e-05 (inactive). Besides, the slope in assay [6] was 0.00519 (inactive).

Regarding `O=C(Nc1ccc(O)cc1)C1CCCN1S(=O)(=O)c1ccc(F)cc1` (centres undefined), the cell count in assay [1] stood at 598. Moreover, the inhibition in assay [1] was -2.1% (inactive); in assay [3] it was -33.3% (inactive); in assay [7], 8.7% (inactive); in assay [8] it was 9.85% (inactive). In assay [2], the inhibition of aggregation was -9.8% (inactive). Besides, the nuclei count stood at 90% in assay [2] and 119% in assay [3]. For the same molecule, the fluorescence slope in assay [4] is -0.497 (inactive). In addition, the NADPH fluorescence slope in assay [5] is -2.5e-05 (inactive). In addition, the slope in assay [6] was 0.00664 (inactive).

Regarding `Cc1ccc2nc3c(cc(C(=O)NCC4CCCO4)n3C)c(=O)n2c1` (centres undefined), the cell count in assay [1] came out at 405. In addition, the inhibition in assay [1] is 9.7% (inactive); in assay [3], -25.5% (inactive); in assay [7] it was -21.8% (inactive); in assay [8], -39.8% (inactive). Further, the inhibition of aggregation in assay [2] was 2.7% (inactive). The nuclei count in assay [2] was determined as 111%; in assay [3], 114%. The fluorescence slope in assay [4] was -0.0813 (active). Moreover, the NADPH fluorescence slope in assay [5] is -3.2e-06 (inactive). In assay [6], the slope is 0.00481 (inactive).

Turning to `CC(C)(C)NC(=O)COC(=O)c1snc(C(=O)NC2CCCCC2)c1N`, the cell count in assay [1] turned out to be 236. Moreover, the inhibition in assay [1] was 13.3% (inactive); in assay [3], -55.6% (inactive); in assay [7], 9.79% (inactive); in assay [8], -26% (inactive). In addition, the inhibition of aggregation in assay [2] is 3.3% (inactive). In addition, the values for the nuclei count in assay [2] and in assay [3] were 99.5% and 96.2%, respectively. Moreover, the fluorescence slope in assay [4] was -0.586 (inactive). Moreover, the NADPH fluorescence slope in assay [5] is 2.8e-05 (inactive). Moreover, the slope in assay [6] was 0.00501 (inactive).

For `COc1ccc(-c2nnc(SCC(=O)N3CCCCC3)o2)cc1OC`, the cell count in assay [1] came out at 670. Further, the inhibition in assay [1] was -1.6% (inactive); in assay [3], -85.6% (inactive); in assay [7], 3.05% (inactive); in assay [8], 15.9% (inactive). Further, the inhibition of aggregation in assay [2] is 5.7% (inactive). Moreover, the nuclei count in assay [2] worked out at 120%; in assay [3], 123%. Besides, the fluorescence slope in assay [4] is -0.543 (inactive). In assay [5], the NADPH fluorescence slope is -9.6e-06 (inactive). Also, the slope in assay [6] was 0.00656 (inactive).

On to `CCOc1ccc(Cn2nnc(C(=O)Nc3ccc(OC)cc3OC)c2N)cc1`, for which the cell count in assay [1] was found to be 720. Moreover, the inhibition in assay [1] was -6.1% (inactive); in assay [3], -9.7% (inactive); in assay [7], -5.26% (inactive); in assay [8], -8.45% (inactive). Also, the inhibition of aggregation in assay [2] was 7.2% (inactive). Also, the nuclei count in assay [2] turned out to be 108%; in assay [3] it was 106%. Moreover, in assay [4], the fluorescence slope was -0.49 (inactive). Moreover, in assay [5], the NADPH fluorescence slope is -3.6e-05 (inactive). Further, in assay [6], the slope is 0.00559 (inactive).
